Compound activity: PubChem, National Center for Advancing Translational Sciences (NCATS)
SMN2 splice enh – enhancers of SMN2 splice variant expression; AID 1458; 210,000 compounds, 2.8% hits; Potency, µM (titrated, usually from 46.1 µM), inactives show at the top dose activity change, positive = activation, usual class: activators; HEK293 SMN2-luciferase splicing reporter, luminescence, 30-36 h; note: % of control where 0% means no effect; nearly all actives have a fitted effect of over 55% in size
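qHTS luciferase splicing reporter: luminescence rises when SMN2 exon 7 is included in transfected HEK293 cells. Compound exposure lasted 30-36 h at 37C, with 4.5 mM final sodium butyrate as control, followed by a ONE-Glo read.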
FLuc modulator – inhibits or activates purified firefly luciferase, miR-21 counter-screen. Potency, µM (series often up to 57.5 µM), for inactives: top-dose activity change, negative = inhibition, usual class: inhibitors. P08659. purified FLuc, Km substrates, luminescence inhibition. 360,000 compounds, 6.9% hits. AID 588342;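 note: plate controls were vehicle for no effect and reference inhibitor for full effect; nearly all actives have a fitted effect of over 55% in size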
Target sequence (P08659 whole entry, looked up): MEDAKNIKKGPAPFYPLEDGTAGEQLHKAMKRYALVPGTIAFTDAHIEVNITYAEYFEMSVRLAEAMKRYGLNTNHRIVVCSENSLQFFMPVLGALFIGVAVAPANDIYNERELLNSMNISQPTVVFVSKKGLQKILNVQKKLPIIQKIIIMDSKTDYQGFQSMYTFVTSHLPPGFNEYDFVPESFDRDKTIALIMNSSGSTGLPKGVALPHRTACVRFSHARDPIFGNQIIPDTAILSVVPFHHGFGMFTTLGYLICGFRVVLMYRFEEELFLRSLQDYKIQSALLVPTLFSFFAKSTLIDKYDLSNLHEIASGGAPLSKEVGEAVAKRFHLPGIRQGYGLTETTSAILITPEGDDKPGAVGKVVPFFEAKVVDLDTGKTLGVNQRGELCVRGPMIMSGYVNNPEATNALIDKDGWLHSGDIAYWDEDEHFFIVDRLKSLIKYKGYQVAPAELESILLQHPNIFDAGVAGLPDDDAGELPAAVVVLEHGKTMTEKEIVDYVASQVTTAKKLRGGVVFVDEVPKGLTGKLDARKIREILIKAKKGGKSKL
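Biochemical qHTS of compounds, final roughly 60 µM downward over six points, against 10 nM purified firefly luciferase using Km concentrations of substrates (10 uM D-luciferin, 10 uM ATP) in Tris acetate pH 7.5 buffer; luminescence output.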
Rab9 prom act – activators of Rab9 promoter. Potency, µM (top dose mostly 9.22 µM), without a hit: top-dose activation, negative = inhibition, hits mostly activators. 320,000 compounds, 2.8% hits. Huh7 Rab9 promoter-luciferase reporter, luminescence, 24 h. AID 485297; note: % of control where 0% means no effect; nearly all actives have a fitted effect of over 60% in size
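Luciferase signal after 10 min detection reagent at ambient indicates Rab9 promoter upregulation; stably transfected Huh7 cells were treated 24 h with compound in DMSO at 37 °C, 5% CO2.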
NPC1 promoter act – activates the NPC1 promoter | Huh7 NPC1 promoter luciferase reporter, 24 h | Potency, µM (titrated, usually from 9.22 µM), for the others: at the top dose activation, usual class: activators | 320,000 compounds, 2.4% hits | AID 485313; note: % of control where 0% means no effect; nearly all actives have a fitted effect of over 60% in size
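Readout is luciferase luminescence, reflecting NPC1 promoter activation in stably transfected Huh7 cells after 24 h compound exposure at 37 °C in reduced-serum medium with 10% FBS.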
ELG1 genotox – induces genotoxicity in HEK293T cells with luciferase-tagged ELG1; Potency, µM (highest dose often 46 µM), for inactives: top-dose activity change, positive = activation, usual class: activators; 330,000 compounds, 1.3% hits; HEK293T ELG1-luciferase reporter, luminescence, 16 h; note: % of control where 0% means no effect; nearly all actives have a fitted effect of over 60% in size
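Genotoxic stress is detected as increased luminescence from luciferase-tagged ELG1 in HEK293T cells, measured with ONE-Glo after a 16 hr treatment at 37 °C.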
* = called active by the depositor; ? = inconclusive; . = not tested or not shown; [ ] = remark or other dose. Hits are enriched below; roughly 7.5% of the tested compounds scored in any of these assays. Calls come from the whole dose curve; as a rule, active = well fitted curve in the direction sought with a large enough effect; inconclusive = small, poorly fitted or top-dose-only effect, or another doubt; inactive = no such curve, though single readings can be large; an effect the other way counts as inactive or inconclusive. Potency is the fitted concentration of half-maximal effect.

SMILES	SMN2 splice enh	FLuc modulator	Rab9 prom act	NPC1 promoter act	ELG1 genotox
CC(C)(C)N(Cc1ccccc1)C(=O)COC(=O)C1=NN(c2ccccc2)C(=O)CC1	.	0%	3%	1%	2%
COc1cc(/C=N/NC2=NS(=O)(=O)c3ccccc32)ccc1OC(C)=O	.	-3%	5%	-1%	-1%
COc1ccccc1CNC(=O)Cn1cc(Br)ccc1=O	.	-4%	18%	8%	5%
Cc1ccc(NC(=O)c2c(Cl)nc3ccccn23)cc1	13µM*	11µM*	?	19%	?
CC(C)(O)C#Cc1ccc(CN2CCCC(CO)(Cc3cccc(Cl)c3)C2)cc1 (centres undefined)	-23%	1%	-2%	-6%	-8%
CCOc1ccc(NC(=O)c2sc3nc4c(c(-c5ccc(OC)cc5)c3c2N)C(=O)CC(C)(C)C4)cc1	5%	-1%	.	.	.
O=C(NCC1CCCO1)c1cccc2ccccc12 (centres undefined)	.	1%	-4%	1%	-4%
Cc1c(C)n(CCc2ccccc2)c2ncnc(NN)c12	.	-15%	-14%	-26%	-3%
COc1ccc(N=[N+]([O-])c2ccc(OC)cc2)cc1	7.1µM*	.	.	.	.
C#CCOC(=O)NC(/C=C/CCCC)c1ccccc1 (centres undefined)	1%	.	.	.	.
CCc1cc2c(=O)oc(-c3ccc(Br)cc3)nc2s1	.	6µM*	18%	14%	-1%
COc1ccc(-n2cnnc2SCC(=O)c2cc(C)n(Cc3cccs3)c2C)cc1	6%	?	-1%	1%	-4%
COc1ccc(C)c2sc(=NC(=O)c3ccc(C(C)=O)cc3)n(C)c12	.	0.67µM*	0.5µM*	0.56µM*	?
C/C(=N\NC(=O)c1cccc2ccccc12)c1ccccn1	.	?	-30%	9%	?
CCOC(=O)C(=CNc1ccc(OC)cc1[N+](=O)[O-])C(=O)OCC	.	-13%	0%	1%	-6%
CCn1nnnc1SCC(=O)c1ccc(C)cc1	3%	15µM*	?	?	?
CCOC(=O)Cc1ccc(NC(=O)c2ccccc2Br)cc1	24%	19µM*	12%	14%	10%
Cc1ccc(/C=N/Nc2nc(C(C)(C)C)cs2)o1	13µM*	13µM*	?	?	?
COc1ccc([C@@H]2[C@@H](C(=O)C(C)(C)C)N3N=Cc4ccccc4[C@@H]3C23C(=O)OC(C)(C)OC3=O)cc1OC	14%	2%	7%	-2%	0%
CCOC(=O)c1nn(-c2ccc(Br)cc2)cc1C(=O)c1cccc2ccccc12	?	6.7µM*	?	20%	17%
Cc1ccc(Cl)cc1N	3%	.	.	.	.
COc1ccc(NC(=O)c2cc(-c3ccccc3Cl)on2)cc1	.	8.5µM*	?	?	21%
C/C(=N\OCc1ccc(C#N)cc1)c1ccc(S(=O)(=O)N(C)C)cc1	.	21µM*	11%	?	1%
O=C(O)c1c2c(nc3ccccc13)/C(=C/c1c(F)cccc1F)CCC2	.	?	-3%	-1%	6%
O=c1c2oc3ccccc3c2ncn1Cc1ccc(F)cc1	-26%	-3%	-4%	1%	5%
O=C(Nc1cccnc1)c1cc(-c2cc(Cl)ccc2O)n[nH]1	.	2.4µM*	?	2.8µM*	17%
Cc1ccc(-n2ncc3c(N4CCC(C)CC4)ncnc32)cc1C	.	1.5µM*	.	.	.
CC(=O)c1sc(NC(=O)c2cc(=O)c3ccccc3o2)nc1C	11µM*	7.6µM*	3.2µM*	2.5µM*	?
CCOc1ccc(NS(=O)(=O)c2csc(C(N)=O)c2)cc1	.	0%	-2%	2%	-6%
c1ccc2c(c1)cnc1ccccc12	.	?	0%	3%	-8%
